Data on 40 sequences can be found in the supplement of paper PMC6555819.

The subject of the experiment is VDR:RXRa (NR concentration 270 nM, RXRa partner concentration 90 nM). Put plainly: PBM binding z-score (relative to random genomic background probes); higher = stronger binding; sequences stand for … in GC…GCGATTGACAGCGTAGAATGAAGG
How it is done:
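Protein-binding microarray (Agilent 4x180K custom design, double-stranded 60-nt probes: 5' GC cap, 34-nt variable region, 24-nt constant primer region; full probe sequence given). Purified or IVT nuclear receptor:RXRα heterodimers (3:1 NR:RXRα, mostly 270:90 nM) or homodimers were incubated for 1 h in PBS with 2% milk and no ligand, then detected with Alexa488 antibodies. Fluorescence from o1-orientation probes (~5 replicates averaged) was converted to z-scores against 500 random hg19 background probes. Variable regions are seed direct-repeat (DR0–DR5) sites, all their single-nucleotide variants and half-site ablations.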
As to TCGAGTAGGTTAGGGGCTTTCAGAATGGCGTCGA, the PBM binding z-score is -0.3.

With ACAGTCAGGTGATGAAGGTAACTCAGGCTATCAT, the PBM binding z-score was -0.0524.

Sequence TTACCAAGGTGAAGGTCGGTGATCCCTCTGTAGA showed a PBM binding z-score of 0.428.

Regarding CCGACTGGGGGAGAAAGGTTACCATACCATCCGG, the PBM binding z-score turned out to be 1.42.

TAGCCTAGGTCATTCAGGGGCCTGTATAGAAAGC registered a PBM binding z-score of 2.69.

As for TTACCAAGGTGAAAGGTTGTTGATGCACGCCTTG, the PBM binding z-score turned out to be 1.15.

With AGAACTAGGGCAATGAGTTGATAGCACGGGTGGC, the PBM binding z-score was 3.17.

GCTGCTAGGTCAACTGATGGTCAGCTGAAGCTCG displayed a PBM binding z-score of 1.61.

Take ATATGAAGGTTACATCCGGGTCATTCAGGCTATG: the PBM binding z-score was determined as 4.85.

The sequence TTACCAAGGTGAGCTCAGGTCGTTGATCCAACTC showed a PBM binding z-score of 1.81.

In turn, GCGACTGGGGCATCAGCAAGTTACCATAACTTAA showed a PBM binding z-score of -0.37.

In turn, GCGACTGGGGCGAAGCAGGTTACCATAAGGTTGG registered a PBM binding z-score of -0.549.

As for GCTCGGAGGACAAGGTCAGAGATTTGTCCGTAGA, the PBM binding z-score was 1.22.

Sequence TCAGACAGGTGAAGGCAACTCAGGTACGCAGTCG came in with a PBM binding z-score of 0.552.

Consider TCATACAGGTAAAAGGTGAAAGTCGGTGTGGTAA, for which the PBM binding z-score came out at 1.64.

In turn, GCTACTAGTTGAAAGGGCAACCGAATGATTCTCG registered a PBM binding z-score of 0.234.

With TGTCAAAGTTCAAAAGTAACGTAAGTATCCACAC, the PBM binding z-score amounted to 3.97.

Regarding CGAACGAGGGCATGAGTTGATCGCAAATGCCGAT, the PBM binding z-score was determined as 1.34.

For TGAATGAGGTGATAAGATCAGGGAACGTTGCAAA, the PBM binding z-score is -0.169.

For the sequence TCTATTAGTTGAAGGGCAACGGACGAGTCCGTTT, the PBM binding z-score came to 1.06.

GCAGACAGGTTAAACGCAGGTAACTCAGGGTGGC displayed a PBM binding z-score of 0.135.

Regarding ACTATTAGTTGACTTAGGGCAAGCGATACGACGC, the PBM binding z-score is 0.174.

Regarding TCTCCTAGGTCAGTTGGTCAGCTAACGAGCTGCC, the PBM binding z-score amounted to 0.839.

Sequence ATCGCTAGGTAAAAGTTCAGTGAATCCCGAGGAT had a PBM binding z-score of 0.809.

For CGTCCAAGGTTATAGGAGGTCAGTGAAGACAGAT, the PBM binding z-score came to 4.85.

As for TGACCAAGGTGAGCTGAGGTCGTTGATCCAACTC, the PBM binding z-score was found to be 3.9.

Take CCTCGGAGGACAACAGGAGATCAGAGCTGCCAGA: the PBM binding z-score was -0.616.

The sequence CGAACTAGGTCATCCAGGACAGTAAATACATTGA yielded a PBM binding z-score of 4.71.

For AGTCAAAGTTCATCTAGGTAACGTAGGATATGCT, the PBM binding z-score worked out at 5.09.

CCTAGCAGGCCAATCTGGGTCACCCAAGGCTTGA: the PBM binding z-score was 0.707.

GCTTGTAGCTCAAGGTTAAGAAAGACTAAGCTAA yielded a PBM binding z-score of -0.0239.

On to TCATATAGATAAAAGGTGAAAGTCGGTGTGGTAA, for which the PBM binding z-score worked out at 1.35.

The sequence ATCTCTCGGTAACCAAGTTCAGTGAATGCCGAAC gave a PBM binding z-score of 2.72.

Regarding CCTACTGGGCCAAGGCCATTGATCAGTCAAAGCA, the PBM binding z-score is -0.446.

Consider GGAACGAGGGCAAGTTGATAGAAGAGTTTGATGG, for which the PBM binding z-score is 0.975.

The sequence TCTCGGTGGACACGAAAGGTCAGAGCTCGACATC came in with a PBM binding z-score of 2.84.

Sequence ATATGTTGGTTATCGGGTCATTCAGTTTGCGCAT showed a PBM binding z-score of 4.86.

CCTACTGGGCTAAAGGTCATTGATTCCAATGCTC gave a PBM binding z-score of 4.38.

As to TAGCCTAGGTCATTCCGGGGCCAGTATAGAAAGC, the PBM binding z-score amounted to 2.94.

In turn, CAGCCTAGGTCAGGGCCAGTCTAGGAGGAACGTT had a PBM binding z-score of 0.0507.
